Drawing on ChEMBL document CHEMBL1961873, “Compounds: GSK PKIS; Assays: Nanosyn kinase panel” (2012), this text covers inhibition for 17 compounds.

For assay [1], the target named is Tyrosine-protein kinase SYK (Homo sapiens) (UniProt P43405). The conditions noted are these: at 1 µM.
Assay [2] concerns the target T1, Tyrosine-protein kinase Tec (Homo sapiens) (UniProt P42680).
T1 sequence (whole entry): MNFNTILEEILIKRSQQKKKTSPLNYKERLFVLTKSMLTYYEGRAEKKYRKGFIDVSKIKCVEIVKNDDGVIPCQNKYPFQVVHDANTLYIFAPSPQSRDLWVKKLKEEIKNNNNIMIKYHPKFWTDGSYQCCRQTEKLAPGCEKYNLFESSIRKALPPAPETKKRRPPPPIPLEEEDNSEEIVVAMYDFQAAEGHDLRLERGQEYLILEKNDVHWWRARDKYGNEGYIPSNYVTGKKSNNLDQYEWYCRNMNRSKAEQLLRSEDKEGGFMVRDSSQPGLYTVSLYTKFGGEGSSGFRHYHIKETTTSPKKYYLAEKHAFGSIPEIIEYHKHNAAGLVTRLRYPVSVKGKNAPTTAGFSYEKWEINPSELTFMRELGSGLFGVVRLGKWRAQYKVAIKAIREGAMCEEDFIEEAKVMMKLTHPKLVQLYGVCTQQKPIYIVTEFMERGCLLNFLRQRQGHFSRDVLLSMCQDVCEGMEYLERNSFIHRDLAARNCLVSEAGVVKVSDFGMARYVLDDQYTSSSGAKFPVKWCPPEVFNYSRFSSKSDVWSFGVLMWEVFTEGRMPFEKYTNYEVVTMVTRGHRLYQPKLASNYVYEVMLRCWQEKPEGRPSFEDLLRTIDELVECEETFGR
The conditions noted are these: at 0.1 µM.

Assay [3] deals with T1, Tyrosine-protein kinase Tec (Homo sapiens). The settings on record: at 1 µM.
Assay [4] addresses Angiopoietin-1 receptor (Homo sapiens) (UniProt Q02763). The settings on record: at 0.1 µM.
Assay [5] has the same target. The conditions noted are these: at 1 µM.
Assay [6] concerns the target T2, Non-receptor tyrosine-protein kinase TNK1 (Homo sapiens) (UniProt Q13470).
T2 sequence (whole entry): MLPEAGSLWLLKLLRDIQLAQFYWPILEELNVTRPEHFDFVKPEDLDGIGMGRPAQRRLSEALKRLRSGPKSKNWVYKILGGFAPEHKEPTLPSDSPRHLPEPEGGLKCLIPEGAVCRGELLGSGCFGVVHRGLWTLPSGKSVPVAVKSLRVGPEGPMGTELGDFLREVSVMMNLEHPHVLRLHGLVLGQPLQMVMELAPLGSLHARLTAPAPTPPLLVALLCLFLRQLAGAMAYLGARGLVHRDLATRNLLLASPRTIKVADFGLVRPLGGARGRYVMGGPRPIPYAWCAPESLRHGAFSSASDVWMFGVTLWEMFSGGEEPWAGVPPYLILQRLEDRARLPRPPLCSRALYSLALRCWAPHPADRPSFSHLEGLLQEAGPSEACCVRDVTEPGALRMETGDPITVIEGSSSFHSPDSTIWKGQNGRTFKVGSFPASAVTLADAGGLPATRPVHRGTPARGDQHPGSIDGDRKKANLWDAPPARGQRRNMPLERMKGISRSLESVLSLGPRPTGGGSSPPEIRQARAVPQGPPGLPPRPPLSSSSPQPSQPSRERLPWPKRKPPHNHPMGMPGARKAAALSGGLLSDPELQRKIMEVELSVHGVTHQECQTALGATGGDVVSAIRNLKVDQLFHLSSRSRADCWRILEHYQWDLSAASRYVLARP
The settings on record: at 0.1 µM.

In assay [7] the target is T2, Non-receptor tyrosine-protein kinase TNK1 (Homo sapiens). The settings on record: at 1 µM.
Assay [8] addresses Activated CDC42 kinase 1 (Homo sapiens) (UniProt Q07912). The conditions noted are these: at 0.1 µM.
The target is the same in assay [9]. The settings on record: at 1 µM.
Assay [10] has as its target High affinity nerve growth factor receptor (Homo sapiens) (UniProt P04629). The conditions noted are these: at 0.1 µM.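 Further: each value is a mean of replicate percent inhibition readings against TRKA kinase.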

Chain of High affinity nerve growth factor receptor (Homo sapiens) (P04629 33-796 limits assumed): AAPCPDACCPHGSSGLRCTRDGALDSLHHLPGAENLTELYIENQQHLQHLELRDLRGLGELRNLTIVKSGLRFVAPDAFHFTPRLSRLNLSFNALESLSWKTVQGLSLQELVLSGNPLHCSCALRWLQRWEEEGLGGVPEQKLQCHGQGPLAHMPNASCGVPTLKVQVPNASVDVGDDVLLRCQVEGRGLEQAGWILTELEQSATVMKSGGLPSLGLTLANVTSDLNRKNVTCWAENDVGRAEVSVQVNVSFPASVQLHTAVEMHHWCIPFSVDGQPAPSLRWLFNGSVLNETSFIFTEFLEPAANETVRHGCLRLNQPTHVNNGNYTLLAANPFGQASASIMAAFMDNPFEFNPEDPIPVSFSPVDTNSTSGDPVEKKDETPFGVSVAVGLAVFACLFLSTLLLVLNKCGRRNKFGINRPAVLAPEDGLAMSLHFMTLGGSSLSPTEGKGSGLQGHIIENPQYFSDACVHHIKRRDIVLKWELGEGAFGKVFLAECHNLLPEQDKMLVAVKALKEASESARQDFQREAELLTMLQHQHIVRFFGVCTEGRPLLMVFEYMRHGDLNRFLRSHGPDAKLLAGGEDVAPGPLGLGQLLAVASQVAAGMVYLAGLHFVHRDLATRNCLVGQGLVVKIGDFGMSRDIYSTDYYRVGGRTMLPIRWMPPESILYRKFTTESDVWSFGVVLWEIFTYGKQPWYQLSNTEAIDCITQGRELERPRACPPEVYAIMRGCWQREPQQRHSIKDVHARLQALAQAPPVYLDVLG
Chain of Activated CDC42 kinase 1 (Homo sapiens) (Q07912 whole entry, looked up): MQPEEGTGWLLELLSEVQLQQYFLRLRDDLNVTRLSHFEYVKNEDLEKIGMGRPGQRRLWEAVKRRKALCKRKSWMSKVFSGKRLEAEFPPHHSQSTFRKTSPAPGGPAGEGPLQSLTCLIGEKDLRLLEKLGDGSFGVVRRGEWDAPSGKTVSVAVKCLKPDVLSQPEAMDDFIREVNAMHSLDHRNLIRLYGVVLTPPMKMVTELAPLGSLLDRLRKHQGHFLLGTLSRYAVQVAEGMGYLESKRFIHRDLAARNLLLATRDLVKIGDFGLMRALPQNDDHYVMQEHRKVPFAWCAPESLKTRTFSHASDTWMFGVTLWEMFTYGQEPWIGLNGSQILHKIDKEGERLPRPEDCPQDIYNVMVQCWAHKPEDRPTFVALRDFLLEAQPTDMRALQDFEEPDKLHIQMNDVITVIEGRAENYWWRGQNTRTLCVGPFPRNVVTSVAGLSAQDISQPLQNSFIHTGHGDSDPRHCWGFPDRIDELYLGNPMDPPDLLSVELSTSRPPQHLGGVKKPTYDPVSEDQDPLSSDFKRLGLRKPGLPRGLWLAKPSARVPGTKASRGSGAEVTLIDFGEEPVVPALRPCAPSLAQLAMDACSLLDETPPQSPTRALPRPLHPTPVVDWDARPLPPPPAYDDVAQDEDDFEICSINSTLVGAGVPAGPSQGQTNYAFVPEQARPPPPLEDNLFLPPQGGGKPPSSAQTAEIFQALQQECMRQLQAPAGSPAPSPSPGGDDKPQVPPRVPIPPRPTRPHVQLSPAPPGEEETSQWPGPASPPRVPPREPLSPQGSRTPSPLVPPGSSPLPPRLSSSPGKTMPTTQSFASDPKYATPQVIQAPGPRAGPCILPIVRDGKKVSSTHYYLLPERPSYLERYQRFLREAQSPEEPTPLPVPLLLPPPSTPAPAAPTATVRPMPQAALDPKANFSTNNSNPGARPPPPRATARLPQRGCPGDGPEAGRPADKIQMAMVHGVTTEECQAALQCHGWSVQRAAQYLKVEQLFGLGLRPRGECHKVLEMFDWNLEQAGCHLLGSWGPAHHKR
Chain of Angiopoietin-1 receptor (Homo sapiens) (Q02763 whole entry): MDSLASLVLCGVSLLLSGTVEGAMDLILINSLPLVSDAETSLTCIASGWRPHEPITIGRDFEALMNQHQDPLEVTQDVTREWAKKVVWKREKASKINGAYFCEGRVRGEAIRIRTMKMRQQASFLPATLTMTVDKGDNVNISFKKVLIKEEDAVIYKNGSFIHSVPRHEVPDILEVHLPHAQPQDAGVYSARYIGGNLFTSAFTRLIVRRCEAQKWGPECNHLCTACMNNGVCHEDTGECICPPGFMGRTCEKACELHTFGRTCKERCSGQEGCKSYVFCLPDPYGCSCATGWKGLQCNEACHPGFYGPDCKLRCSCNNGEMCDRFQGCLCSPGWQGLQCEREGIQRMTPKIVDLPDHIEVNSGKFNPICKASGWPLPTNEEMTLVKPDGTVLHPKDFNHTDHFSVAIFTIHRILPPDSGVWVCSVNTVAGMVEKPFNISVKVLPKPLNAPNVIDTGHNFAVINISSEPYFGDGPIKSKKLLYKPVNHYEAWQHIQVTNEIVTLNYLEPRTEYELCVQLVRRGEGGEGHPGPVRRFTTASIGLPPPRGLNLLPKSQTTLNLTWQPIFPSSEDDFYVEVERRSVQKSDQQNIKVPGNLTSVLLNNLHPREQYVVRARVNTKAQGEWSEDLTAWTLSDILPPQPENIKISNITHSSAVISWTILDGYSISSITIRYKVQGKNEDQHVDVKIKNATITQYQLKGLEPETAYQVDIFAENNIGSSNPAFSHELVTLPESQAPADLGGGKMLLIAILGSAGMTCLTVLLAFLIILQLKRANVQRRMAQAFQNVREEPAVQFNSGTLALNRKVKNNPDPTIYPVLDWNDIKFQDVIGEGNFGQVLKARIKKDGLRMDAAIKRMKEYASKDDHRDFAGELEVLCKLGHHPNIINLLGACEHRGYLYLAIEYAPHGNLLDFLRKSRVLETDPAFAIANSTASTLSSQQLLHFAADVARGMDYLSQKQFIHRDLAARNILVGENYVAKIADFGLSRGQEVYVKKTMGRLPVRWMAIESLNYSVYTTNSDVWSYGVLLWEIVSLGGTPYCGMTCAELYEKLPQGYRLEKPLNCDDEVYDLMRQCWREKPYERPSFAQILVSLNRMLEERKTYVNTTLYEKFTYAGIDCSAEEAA

`CNC(=O)c1cccc(C#Cc2cncnc2Nc2ccc(OCc3cccc(F)c3)c(Cl)c2)c1`: the inhibition in assay [1] is 0.47%; in assay [2] it was 0.86%; in assay [3], 2.99%; in assay [4] it was -0.1%; in [5], 2.32%; in [6], -0.06%. The inhibition in assay [7] was 10.8%; in assay [8], -0.6%; in assay [9], 0.21%; in [10], -0.85%.
In the case of `COc1cc(Nc2nccc(Nc3ccc4c(C)n[nH]c4c3)n2)cc(OC)c1OC`, the inhibition is 42.8% in assay [1]; 23.6% in [2]; 63.1% in [3]; 8.4% in [4]; 49.8% in [5]; 43% in [6]. For the same compound, the inhibition is 77.3% in assay [7], 10.1% in assay [8], 52.9% in assay [9] and 12.2% in assay [10].
As for `Nc1nc(-c2ccc(F)cc2)c(-c2ccc3ncccc3n2)s1`, the inhibition in [1] worked out at 0.4%; in assay [2], 4.57%; in [3] it was 6.46%; in [4] it was 1.26%; in [5], 4.32%; in [6] it was 4.65%. Moreover, the inhibition is 6.8% in assay [7], 1.85% in assay [8], 3.57% in assay [9] and 4.1% in assay [10].
`Nc1nc(-c2cccc(Cl)c2)c(-c2ccc3ncccc3n2)s1`: the inhibition in [1] was -0.99%; in assay [2] it was 5.56%; in assay [3], 5.26%; in [4], 4.2%; in assay [5] it was 5.76%; in assay [6], 3.08%. Besides, the inhibition in assay [7] was found to be 11.5%; in assay [8], 3.52%; in assay [9], 2.83%; in assay [10], 2.32%.
For `CNC(=O)c1cc(-c2ccc(F)cc2)cc(-c2ccc(S(=O)(=O)N3CCCC3)cc2)c1N`, the inhibition was 0.73% in assay [1]; 2.93% in assay [2]; 3.29% in assay [3]; 2.3% in assay [4]; 2.3% in [5]; 2.65% in assay [6]. In addition, the inhibition worked out at 2.41% in [7], 0.47% in assay [8], 1.54% in assay [9] and 1.97% in assay [10].
As for `CCCN(CCS(C)(=O)=O)Cc1ccc(-c2ccc3ncnc(Nc4ccc(OCc5cccc(F)c5)c(Cl)c4)c3c2)o1`, the inhibition came to 1.17% in assay [1]; 2.93% in assay [2]; 4.68% in assay [3]; 1.56% in [4]; 6.25% in [5]; 1.24% in assay [6]. Also, the inhibition in assay [7] stood at 12%; in assay [8], 0.32%; in assay [9], 1.4%; in assay [10] it was 2.55%.
Regarding `N#Cc1c(NC(=O)c2ccc(F)cc2)sc2c1CCCC2`, the inhibition in assay [1] was -0.64%; in assay [2] it was 1.75%; in assay [3], 1.25%; in assay [4], 1.49%; in assay [5], 2.44%; in [6], -1.86%. Moreover, the inhibition in [7] was 2.53%; in assay [8], 0.23%; in assay [9] it was 0.89%; in assay [10], 0.08%.
Take `CN(C)CCOc1ccc(-c2nc(-c3ccncc3)c(-c3ccc4c(c3)CC/C4=N\O)[nH]2)cc1`: the inhibition in [1] was -0.9%; in assay [2] it was 4.78%; in [3], 5.79%; in assay [4], 2.29%; in assay [5], 11.9%; in assay [6], 2.5%. The inhibition in [7] amounted to 10.2%; in assay [8], 1.21%; in assay [9], 2.51%; in [10], 2.02%.
Take `COC(=O)Nc1nc2ccc(S(=O)(=O)c3ccc(NC(=O)Nc4cc(C(F)(F)F)ccc4F)cc3)cc2[nH]1`: the inhibition in assay [1] is 0.05%; in assay [2], 3.65%; in assay [3], 2.49%; in assay [4] it was 5.47%; in assay [5] it was 10.9%; in assay [6], -0.2%. Also, the inhibition in [7] was -6.28%; in [8], 0.69%; in assay [9] it was 0.6%; in assay [10], 1.94%.
Regarding `CCc1nn2ncccc2c1-c1ccnc(NC2CC2)n1`, the inhibition stood at 2.4% in assay [1]; 3.41% in assay [2]; 4.89% in assay [3]; 4.14% in assay [4]; 6.65% in [5]; 1.41% in assay [6]. For the same compound, the inhibition in [7] came to 5.48%; in [8], 1.22%; in [9], 2.89%; in assay [10], 0.51%.
Turning to `COc1cc2ncn(-c3cc(OCc4ccccc4C(F)(F)F)c(C(=O)N(C)C)s3)c2cc1OC`, the inhibition in assay [1] turned out to be 1.81%; in assay [2], 0.84%; in [3], 2.14%; in assay [4], 1.94%; in assay [5], 3.94%; in [6] it was 8.67%. The inhibition in assay [7] was 48.7%; in assay [8], 0.68%; in assay [9] it was 7.7%; in assay [10], 1.49%.
For the compound `COc1cccc(-c2c[nH]c3c(N/N=C/c4ccncc4)ncnc23)c1`, the inhibition is 4.79% in assay [1]; 3.87% in assay [2]; 16.5% in assay [3]; 4.98% in assay [4]; 27.5% in [5]; 10% in assay [6]. The inhibition came to 41.7% in [7], 1.63% in [8], 15.3% in assay [9] and 6.49% in assay [10].
Take `CNC(=O)c1cncc(/C=C/c2ccccc2Cl)c1`: the inhibition in assay [1] is 0.31%; in assay [2], 2.56%; in [3], 10.2%; in [4] it was -0.85%; in [5] it was 4.09%; in [6], 2.57%. The inhibition in assay [7] is 27.7%; in assay [8] it was 0.2%; in assay [9], 5.7%; in assay [10] it was -5.21%.
Take `Fc1ccc(-c2nn3ccccc3c2-c2ccncc2)cc1`: the inhibition in [1] was 0.32%; in assay [2], 1.22%; in [3] it was 2.64%; in assay [4], 3.2%; in assay [5] it was 4.76%; in assay [6], -0.64%. Also, the inhibition in assay [7] amounted to 0.91%; in assay [8], 0.16%; in assay [9], 0.87%; in assay [10], 2.3%.
`Nc1ncc(-c2cccc(S(N)(=O)=O)c2)c2scc(-c3ccc(F)c(Cl)c3)c12`: the inhibition in [1] is -4.44%; in assay [2], 25.8%; in assay [3], 75.2%; in assay [4], 2.99%; in assay [5], 11.1%; in [6] it was 6.81%. The inhibition in assay [7] came out at 36%; in [8], 5.03%; in [9], 36.6%; in [10] it was 1.33%.
With `CCn1c(-c2nonc2N)nc2c(C#CC(C)(C)O)ncc(OC3CCNCC3)c21`, the inhibition in assay [1] came to 1.12%; in [2], 5.92%; in [3] it was 3.33%; in assay [4], 4.81%; in [5] it was 7.95%; in [6], 1.33%. Further, the inhibition is 0.26% in assay [7], 0.61% in assay [8], 1.17% in [9] and 2.16% in [10].
Turning to `COc1cc(/C=N/Nc2ncnc3[nH]ncc23)ccc1O`, the inhibition came out at 14.2% in [1]; 8.19% in assay [2]; 38.6% in assay [3]; 2.16% in assay [4]; 9.2% in assay [5]; 4.02% in assay [6]. The inhibition in assay [7] was 18.9%; in [8], 1.76%; in assay [9], 8.52%; in assay [10], 2.3%.
